Measured values published in PubChem BioAssay (EPA / NIEHS).
The source made the active and inactive calls. The calls were made as follows: active = hit-call score of the fitted dose curve at least 0.9, where 1 is the maximum; inactive = score below 0.9.

Experiments:
[1] = read-out: Macrophage colony-stimulating factor (MCSF), CSF1 (gene 1435); assay: BSK_hDFCGF_MCSF: BioMAP Diversity Plus: hDFCGF Assay for Macrophage colony-stimulating factor (MCSF) Biomarker Activity (AID 2283060); conditions: primary human foreskin fibroblasts; actives raise or lower the signal
Outline: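 Human foreskin primary fibroblasts were treated with test chemical for 24 h, and M-CSF was then measured by ELISA. Data were fitted bidirectionally against DMSO as the negative control and activity baseline.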

[2] = BSK_hDFCGF_SRB: Viability Assessment in the BioMAP Diversity Plus: hDFCGF Assay (AID 2283061); conditions: primary human foreskin fibroblasts;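 also: cells exposed to compound for 24 h before the read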
Outline: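 Human foreskin primary fibroblasts were treated with compound and assessed 24 h after dosing. Total protein was measured by sulforhodamine B staining (0.1% SRB after 10% TCA fixation, 560 nm read) as a cytotoxicity marker, with bidirectional fitting against DMSO baseline.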

[3] = read-out: TIMP metallopeptidase inhibitor 1 (TIMP1), TIMP1 (gene 7076); assay: BSK_hDFCGF_TIMP1: BioMAP Diversity Plus: hDFCGF Assay for TIMP metallopeptidase inhibitor 1 (TIMP1) Biomarker Activity (AID 2283062); conditions: primary human foreskin fibroblasts; actives raise or lower the signal
Outline: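 Primary human foreskin fibroblasts in the hDFCGF system were dosed with compound for 24 h, then TIMP-1 was measured by ELISA. Activity was fitted bidirectionally relative to DMSO control; parallel SRB staining assessed cytotoxicity.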

[4] = read-out: Monokine induced gamma interferon (MIG), CXCL9 (gene 4283); assay: BSK_hDFCGF_MIG: BioMAP Diversity Plus: hDFCGF Assay for Monokine induced gamma interferon (MIG) Biomarker Activity (AID 2283063); conditions: primary human foreskin fibroblasts; actives raise or lower the signal
Outline: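 ELISA read-out of MIG from primary human dermal fibroblasts 24 h post-dosing. Gain or loss of signal fitted bidirectionally, DMSO as baseline.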

[5] = read-out: Matrix Metallopeptidase 1 (MMP1), MMP1 (gene 4312); assay: BSK_hDFCGF_MMP1: BioMAP Diversity Plus: hDFCGF Assay for Matrix Metallopeptidase 1 (MMP1) Biomarker Activity (AID 2283064); conditions: primary human foreskin fibroblasts; actives raise or lower the signal
Outline: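 ELISA read-out of MMP1 from human foreskin fibroblasts (primary skin cells), 24 h post-dose. Gain or loss of signal was fitted bidirectionally versus DMSO negative control; cytotoxicity was checked by SRB in parallel cultures.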

[6] = read-out: Plasminogen activator inhibitor-1 (PAI1), SERPINE1 (gene 5054); assay: BSK_hDFCGF_PAI1: BioMAP Diversity Plus: hDFCGF Assay for Plasminogen activator inhibitor-1 (PAI1) Biomarker Activity (AID 2283066); conditions: primary human foreskin fibroblasts; actives raise or lower the signal
Outline: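 Human skin fibroblast cultures receive chemical for 24 h before PAI-1 is measured by ELISA; signal changes are fitted bidirectionally against DMSO-treated wells.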

[7] = read-out: Intercellular Adhesion Molecule 1 (ICAM1), ICAM1 (gene 3383); assay: BSK_KF3CT_ICAM1: BioMAP Diversity Plus: KF3CT Assay for Intercellular Adhesion Molecule 1 (ICAM1) Biomarker Activity (AID 2283067); conditions: primary human keratinocytes with fibroblasts; actives raise or lower the signal
Outline: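 Human keratinocyte plus foreskin fibroblast primary co-culture was exposed to chemical for 24 h. ICAM-1 was then quantified by ELISA, and the data were fit bidirectionally against DMSO as the negative control and baseline.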

[8] = read-out: Interferon-gamma inducible Protein 10 (IP10), CXCL10 (gene 3627); assay: BSK_KF3CT_IP10: BioMAP Diversity Plus: KF3CT Assay for Interferon-gamma inducible Protein 10 (IP10) Biomarker Activity (AID 2283068); conditions: primary human keratinocytes with fibroblasts; actives raise or lower the signal
Outline: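 Signal is secreted/surface IP-10 by ELISA in a human primary skin co-culture of keratinocytes and foreskin fibroblasts, taken 24 h post-dosing; DMSO served as negative control.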

[9] = BSK_KF3CT_SRB: Viability Assessment in the BioMAP Diversity Plus: KF3CT Assay (AID 2283069); conditions: primary human keratinocytes with fibroblasts
Outline: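 SRB read-out at 560 nm (0.1% stain, TCA-fixed cells) gauges overt cytotoxicity in a human skin keratinocyte–fibroblast co-culture 24 h post-dosing. Signal change was fitted bidirectionally relative to DMSO control.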

[10] = read-out: Interleukin-1 alpha (IL1a), IL1A (gene 3552); assay: BSK_KF3CT_IL1a: BioMAP Diversity Plus: KF3CT Assay for Interleukin-1 alpha (IL1a) Biomarker Activity (AID 2283070); conditions: primary human keratinocytes with fibroblasts; actives raise or lower the signal
Outline: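 Primary skin co-culture (keratinocytes, foreskin fibroblasts), 24 h exposure; ELISA for IL-1a; bidirectional curve fit vs DMSO.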

[11] = read-out: Transforming growth factor beta 1 (TGFb1), TGFB1 (gene 7040); assay: BSK_KF3CT_TGFb1: BioMAP Diversity Plus: KF3CT Assay for Transforming growth factor beta 1 (TGFb1) Biomarker Activity (AID 2283072); conditions: primary human keratinocytes with fibroblasts; actives raise or lower the signal
Outline: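 TGF-b1 ELISA on a 24 h dosed co-culture of human keratinocytes and foreskin fibroblasts; cytotoxicity tracked in parallel cultures by SRB staining.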

[12] = read-out: C-C motif chemokine 2 (Homo sapiens) (UniProt P13500); assay: BSK_KF3CT_MCP1: BioMAP Diversity Plus: KF3CT Assay for Monocyte Chemoattractant Protein 1 (MCP1/CCL2) Biomarker Activity (AID 2283073); conditions: primary human keratinocytes with fibroblasts; actives raise or lower the signal
Outline: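 Human keratinocyte plus foreskin fibroblast primary co-culture exposed to chemical for 24 h. MCP-1 levels measured by ELISA. Bidirectional curve fitting relative to DMSO negative control as baseline.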

[13] = read-out: Matrix Metallopeptidase 9 (MMP9), MMP9 (gene 4318); assay: BSK_KF3CT_MMP9: BioMAP Diversity Plus: KF3CT Assay for Matrix Metallopeptidase 9 (MMP9) Biomarker Activity (AID 2283074); conditions: primary human keratinocytes with fibroblasts; actives raise or lower the signal;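 as to AC50: MMP9 protein level quantified by ELISA in the co-culture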
Outline: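 ELISA read-out of MMP-9 at 24 h post-dosing in a co-culture of human skin keratinocytes and foreskin fibroblasts. Gain or loss of signal was fitted in both directions against DMSO.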

[14] = read-out: urokinase plasminogen activator (uPA), PLAU (gene 5328); assay: BSK_KF3CT_uPA: BioMAP Diversity Plus: KF3CT Assay for urokinase plasminogen activator (uPA) Biomarker Activity (AID 2283075); conditions: primary human keratinocytes with fibroblasts; actives raise or lower the signal
Outline: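 Skin co-culture (keratinocytes + foreskin fibroblasts), human primary; 24 h post-dose; uPA by ELISA; gain/loss fit vs DMSO baseline.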

CD40, CD40 (gene 958) = assay: BSK_LPS_CD40: BioMAP Diversity Plus: LPS Assay for CD40 Biomarker Activity (AID 2283076); conditions: primary human HUVEC with PBMC; actives raise or lower the signal
Outline: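 Primary human umbilical vein endothelial cells co-cultured with peripheral blood mononuclear cells, LPS-stimulated, were dosed with chemical and read 24 h later. CD40 levels were measured by ELISA and fitted bidirectionally against DMSO as negative control and baseline.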

[15] = read-out: E-selectin (Homo sapiens) (UniProt P16581); assay: BSK_LPS_Eselectin: BioMAP Diversity Plus: LPS Assay for Eselectin Biomarker Activity (AID 2283077); conditions: primary human HUVEC with PBMC; actives raise or lower the signal
Outline: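 Human umbilical vein endothelial cells co-cultured with peripheral blood mononuclear cells under LPS stimulation; E-selectin measured by ELISA 24 h after chemical dosing. Activity fitted bidirectionally against DMSO as negative control and baseline.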

[16] = read-out: Interleukin-8 (IL8), CXCL8 (gene 3576); assay: BSK_LPS_IL8: BioMAP Diversity Plus: LPS Assay for Interleukin-8 (IL8) Biomarker Activity (AID 2283078); conditions: primary human HUVEC with PBMC; actives raise or lower the signal
Outline: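 Human umbilical vein endothelial cells co-cultured with PBMC were stimulated with LPS; IL-8 levels were measured by ELISA 24 h after chemical dosing. Activity was fitted bidirectionally against DMSO as negative control and baseline.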

[17] = BSK_LPS_SRB: Viability Assessment in the BioMAP Diversity Plus: LPS Assay (AID 2283079); conditions: primary human HUVEC with PBMC;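 also: total protein by sulforhodamine B absorbance as a cytotoxicity measure; measured one day after compound addition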
Outline: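 Human umbilical vein endothelial cells co-cultured with PBMC (LPS system) were dosed for 24 h. Total protein was stained with 0.1% sulforhodamine B after 10% TCA fixation, read at 560 nm, and fitted bidirectionally against DMSO baseline.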

[18] = read-out: Vascular cell adhesion molecule 1 (VCAM1), VCAM1 (gene 7412); assay: BSK_hDFCGF_VCAM1: BioMAP Diversity Plus: hDFCGF Assay for Vascular cell adhesion molecule 1 (VCAM1) Biomarker Activity (AID 2283065); conditions: primary human foreskin fibroblasts; actives raise or lower the signal;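 as to AC50: VCAM-1 protein level quantified by ELISA after 24 h chemical exposure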
Outline: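 Primary human foreskin fibroblasts (hDFCGF system) were dosed with chemical and VCAM-1 was measured by ELISA 24 h later. Bidirectional curve fitting used DMSO as negative control and activity baseline.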

[19] = read-out: TIMP metallopeptidase inhibitor 2 (TIMP2), TIMP2 (gene 7077); assay: BSK_KF3CT_TIMP2: BioMAP Diversity Plus: KF3CT Assay for TIMP metallopeptidase inhibitor 2 (TIMP2) Biomarker Activity (AID 2283071); conditions: primary human keratinocytes with fibroblasts; actives raise or lower the signal
Outline: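 Measurements come from ELISA detection of TIMP-2 at 24 hours in a dosed human keratinocyte and foreskin fibroblast co-culture. DMSO serves as negative control and baseline.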

Measured: AC50

E-selectin (Homo sapiens), sequence (P16581 whole entry, looked up): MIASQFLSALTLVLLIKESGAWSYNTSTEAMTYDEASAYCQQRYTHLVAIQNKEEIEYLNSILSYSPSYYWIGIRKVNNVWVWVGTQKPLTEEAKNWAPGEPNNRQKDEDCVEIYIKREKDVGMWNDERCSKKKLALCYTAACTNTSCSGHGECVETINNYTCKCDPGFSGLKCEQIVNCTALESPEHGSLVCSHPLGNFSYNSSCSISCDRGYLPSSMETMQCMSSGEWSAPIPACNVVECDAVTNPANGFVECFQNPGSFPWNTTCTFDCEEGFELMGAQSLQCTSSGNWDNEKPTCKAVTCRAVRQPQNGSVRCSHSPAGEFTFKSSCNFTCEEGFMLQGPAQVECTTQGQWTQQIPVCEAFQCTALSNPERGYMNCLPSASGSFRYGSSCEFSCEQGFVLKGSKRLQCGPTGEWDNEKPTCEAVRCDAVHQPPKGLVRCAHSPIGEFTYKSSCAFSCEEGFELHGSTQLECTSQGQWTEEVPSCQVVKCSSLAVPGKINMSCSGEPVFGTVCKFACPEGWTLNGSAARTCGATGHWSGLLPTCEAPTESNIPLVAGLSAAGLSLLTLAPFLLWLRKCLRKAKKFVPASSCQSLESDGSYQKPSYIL

CCCCCCCCCCC
inactive: [1] | [2] | [3] | [4] | [5] | [6] | [7] | [8] | [9] | [10] | [11] | [12] | [13] | [14] | CD40, CD40 (gene 958) | [15] | [16] | [17]

CCCCCCCCCCCCCCCC
inactive: [1] | [2] | [3] | [4] | [5] | [18] | [6] | [7] | [8] | [9] | [10] | [11] | [12] | [13] | [14] | CD40, CD40 (gene 958) | [15] | [16] | [17]

Cc1ccc(N(C)C)cc1
inactive: [1] | [2] | [3] | [4] | [18] | [6] | [7] | [8] | [10] | [19] | [11] | [12] | [13] | [14] | CD40, CD40 (gene 958) | [15] | [16] | [17]

CN[C@H]1CC[C@@H](c2ccc(Cl)c(Cl)c2)c2ccc(S(N)(=O)=O)cc21
active: [1] 20 µM | [2] 28.1 µM | [3] 31.4 µM | [4] 34.5 µM | [18] 11.9 µM | [6] 23.9 µM | [7] 31.6 µM | [8] 28.3 µM | [10] 29.1 µM | [11] 19.9 µM | [12] 14.9 µM | [13] 20.9 µM | [14] 18.6 µM | CD40, CD40 (gene 958) 20 µM | [15] 30.5 µM | [16] 20 µM | [17] 26.6 µM

O=C(N[C@@H](Cc1ccccc1)[C@@H](O)C(=O)N1C[C@@H](O)[C@@H](O)C1)c1cc2cc(Cl)ccc2[nH]1
active: [19] 11.9 µM
inactive: [1] | [2] | [3] | [4] | [6] | [7] | [8] | [9] | [10] | [11] | [12] | [13] | [14] | CD40, CD40 (gene 958) | [15] | [16] | [17]

Nc1ccc(S(=O)(=O)c2ccc(N)cc2)cc1
inactive: [1] | [2] | [3] | [4] | [18] | [6] | [7] | [8] | [9] | [10] | [19] | [11] | [12] | [13] | [14] | CD40, CD40 (gene 958) | [15] | [16] | [17]
